This is a sample that favours compounds with a hit; in the whole collection about 11% have one here.
Pf growth 48h: inhibits P. falciparum growth in the first generation, 48 h | P. falciparum luciferase growth in erythrocytes, 48 h | Potency, µM (doses to about 28.7 µM), most hits filed as inhibitors | hit rate 5.9% among 310,000 | AID 504832
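Parasite viability was followed by luminescence of a genomically integrated firefly luciferase. Cultures held 0.1% parasitemia at 2% hematocrit (final), incubated under 5% CO2 at 37 C.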
AMA1-RON2 inh: disrupts binding of P. falciparum AMA1 to RON2 | AlphaScreen AMA1-biotinylated RON2 peptide binding | hit rate 0.2% among 360,000 | Potency, µM (series often up to 58.2 µM), actives largely listed as inhibitors | AID 720542; also: nearly all actives have a fitted effect of over 45% in size
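AMA1 (3D7) with his tag at 25 nM final met compounds first, then biotinylated RON2 peptide at 25 nM; detection used donor plus acceptor beads, 10 µg/mL apiece, read by AlphaScreen after 30 min at room temperature.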
Pf growth 96h: inhibits malaria parasite growth, 96 h | P. falciparum luciferase reporter growth, 96 h | Potency, µM (highest dose often 28.7 µM), hits mostly inhibitors | hit rate 6.9% among 320,000
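Delayed-death screen, second-generation endpoint: infected erythrocytes, 2% hematocrit, 0.05% parasitemia final; 96 hours at 37 C, 5% CO2; luciferase detection reagent; luminescence decrease equals reduced growth.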
HCV inhibitor: inhibitors of hepatitis C virus infection; Huh7.5.1 HCVcc-Cre infection, luciferase reporter, 44 h; hit rate 3.4% among 340,000; Potency, µM (top dose mostly 41.8 µM), actives largely listed as inhibitors
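1,000 cells/well; 4 h culture; + compound; + HCVcc-Cre (~0.5 moi); 44 h; luciferase substrate, RT 15 min; read 15 sec.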
Hits are given with their value; n = inactive; u = inconclusive; x = no result shown; [ ] = remark or other dose. Calls follow the shape of the dose curve; as a rule, active = well fitted curve in the direction sought with a large enough effect; inconclusive = small, poorly fitted or top-dose-only effect, or another doubt; inactive = no such curve, though single readings can be large; an effect the other way counts as inactive or inconclusive.

SMILES | Pf growth 48h | AMA1-RON2 inh | Pf growth 96h | HCV inhibitor
CCN1CCCC1CN=Cc1c(O)n(-c2ccccc2)c(=O)c2ccccc12 (stereo not given) | 3.7µM | n | n[5.75 µM] | n
COC(=O)[C@]1(C)N[C@H](CN(C)C(=O)c2ccccc2)[C@@H]2C(=O)N(C)C(=O)[C@@H]21 | x | n | x | 4µM
COc1cc(/C=C/C(=O)OCC(=O)c2ccc(OC(F)F)cc2)ccc1O | x | n | x | 10µM
O=[N+]([O-])c1cc(S(=O)(=O)C(F)(F)F)ccc1Sc1nc2ccccc2[nH]1 | 15µM | u | x | u
O=C(Nc1ccccc1F)N1CCc2ccccc2C1 | n | n | u | n
Cc1sc2nc(C3CC3)nc(SCC(=O)N3c4ccccc4CC3C)c2c1C (stereo not given) | u | n | n | 11.2µM
Cc1ccc(-c2ccc(/C=N/O)o2)cc1[N+](=O)[O-] | n | n | n | n
CCO[C@H]1OC(C(=O)N2CCN(Cc3ccc4c(c3)OCO4)CC2)=C[C@@H](c2cn(C(C)=O)c3ccccc23)[C@@H]1CCCO | 1µM | n | 7.4µM | u
CCOC(=O)C1=C(N)n2c(s/c(=C\c3ccco3)c2=O)=C(C(=O)OCC)C1c1ccco1 (stereo not given) | u | n | x | u
COc1ccccc1C(CC(=O)Nc1ccc(Cl)cc1)c1ccc(OC(C)C)cc1 (stereo not given) | n | n | u | u
O=c1cc(-c2ccc(O)cc2)oc2cc(O[C@@H]3O[C@H](CO)[C@@H](O)[C@H](O)[C@H]3O[C@@H]3OC[C@](O)(CO)[C@H]3O)cc(O)c12 | 10µM | n | u | n[8.37 µM]
CN(c1ccccc1)S(=O)(=O)c1ccc(C(=O)NNC(=O)c2ccccc2)cc1 | n | n | n | n
O=S(=O)(NN=C1CCCCCCC1)c1ccccc1 | x | n | x | x
CC(C)OC(=O)Nc1ccc2c(c1)N(C(=O)CCN1CCOCC1)c1ccccc1CC2 | u | n | n | n
O=C(O)c1ccc(S(=O)(=O)c2ccc3c(c2)C(=O)N(c2ccccc2[N+](=O)[O-])C3=O)cc1 | n | n | 13µM | n
Cc1ccc(-c2csc(N3CCN(c4cc5c(cc4Cl)nc(-c4ccncc4)n5CCN4CCCCC4)CC3)n2)cc1 | u | n | 3.29µM | n
COc1ccccc1CNC(=O)COC(=O)c1n[nH]c2ccccc12 | x | n | u | u
CCOC(=O)c1cc(C#N)c(N2CCN(C(=O)c3ccccc3)CC2)nc1C(F)(F)F | u | n | 10µM | n
CCCn1c2c(c(=N)c3c1CCC3)CCC2 | 0.37µM | n | u | u
COC(=O)CCNC(=O)c1ccc2nc(Cc3ccc(OC)c(OC)c3)oc2c1 | n | n | u | n
Cc1cc(OC(=O)c2cc(C(F)(F)F)cc(C(F)(F)F)c2)c([N+](=O)[O-])c(=O)[nH]1 | n | n | n | n
C[C@@H]1CN([C@H](C)CO)C(=O)c2c(c3ccccc3n2C)-c2ccccc2CO[C@@H]1CN(C)S(=O)(=O)c1cccs1 | x | n | x | x
CC1CC(O)(Cc2ccccc2)C(C)CN1C (stereo not given) | n | n | n | n
O=C(OCC(=O)N1CCN(C(=O)c2ccco2)CC1)c1cc(-c2ccco2)nc2ccccc12 | n | 21.2µM | u | n
O=C(COc1cccc2ccccc12)N/N=C/c1ccccc1OCc1ccc(C(=O)O)cc1 | n | n | n | n
SMILES | Pf growth 48h | AMA1-RON2 inh | Pf growth 96h | HCV inhibitor
COc1ccccc1NC(=S)N(Cc1ccccc1)Cc1cccs1 | n | n | 13µM | n
CCOC(=O)C1(Cc2ccccc2C)CCCN(C(=O)c2ccnn2C)C1 (stereo not given) | n | n | u | n
c1csc(-c2nc3ccccn3c2NC2CCCCC2)c1 | n | n | n | n
COc1ccc(CCNC(=O)N2c3ccccc3Sc3ccccc32)cc1 | x | n | x | 10µM
Cc1ccc(CNC(=O)CSc2ccc(-c3ccccn3)nn2)cc1 | n | u | n | n
COc1ccc(-n2c(SCC(=O)Nc3ccccc3)nnc2-c2ccc(NS(=O)(=O)c3ccc(C)cc3)cc2)cc1 | x | n | 3.29µM | u
CCOC(=O)Cc1nc(-c2cccc(C(F)(F)F)c2)no1 | u | n | n | n
COc1ccc(-c2[nH]ncc2CNCCCSC)cc1F | n | n | 5.22µM | n
Cc1c(NC(=O)COC(=O)CSc2ccc([N+](=O)[O-])cc2)c(=O)n(-c2ccccc2)n1C | n | n[11.6 µM] | u | n
CC1=Nc2cc(C(=O)NCCCOC(C)C)ccc2Sc2ccccc21 | u | n | u | n
O=C(COC(=O)Cc1ccc(S(=O)(=O)N2CCOCC2)s1)Nc1ccc(OC(F)F)cc1 | x | n | x | n
O=C1CC(N2CCOCC2)C(=O)N1c1cccc(Cl)c1 (stereo not given) | n | n | u | n
CN(C)C(=O)c1ccc(NC(=O)c2ccccc2Sc2ccccc2C#N)cc1 | n | u | n | n
O=C(C1CCCN(S(=O)(=O)c2ccccc2)C1)N1CCN(c2ccccc2)CC1 (stereo not given) | u | n | n | u
C/C(=N\NC(=O)c1cc(-c2cccc([N+](=O)[O-])c2)n[nH]1)c1ccccc1O | n | n[2.32 µM] | u | n
N=c1c2c(-c3ccccc3)c(-c3ccccc3)n(Cc3ccco3)c2ncn1CCCO | u | n | 13.1µM | n
CCOC(=O)Cn1c2c(c(=N)c3c1CCC3)CCCC2 | u | n | 0.19µM | n
O=C1c2cccc3c2[C@@H](CCC3)CN1[C@@H]1CN2CCC1CC2 | 12µM | x | n | x
O=C(NCC1CCCO1)C1CC(=O)N(c2ccccc2)C1 (stereo not given) | u | n | n | n
Cc1nc2cc(NC(=O)c3ccc(S(=O)(=O)N(C)c4ccccc4)cc3)ccc2o1 | u | n | u | 6.3µM
Cc1ccc([N+](=O)[O-])cc1NC(=S)NCCc1ccccc1 | n | n | 13µM | n
CC(=O)Nc1ccc(NC(=O)C(=O)c2cn(CC(=O)N3CCCCC3)c3ccccc23)cc1 | u | n | u | n
COc1ccccc1N(C)S(=O)(=O)c1ccc(C(=O)OC(C)C(=O)NCc2ccc3c(c2)OCO3)cc1 (stereo not given) | u | n | n | 11.2µM
COc1cc(OC)cc(C(=O)O/N=C(\N)c2cccc(C)c2)c1 | u | n | n | 11µM
C=CCn1c(C)cc(C2=NNC(=NCc3ccccc3)SC2)c1C | n | n | 10µM | u
SMILES | Pf growth 48h | AMA1-RON2 inh | Pf growth 96h | HCV inhibitor
Cc1cc(C(=O)NNC(=O)c2sccc2C)c(C)o1 | n | n | n | n
O=C(/C=C/c1ccco1)NC(=S)Nc1cccc(-c2nc3ccccc3s2)c1 | x | n | x | 10µM
Cc1cccc(C)c1NC(=O)C(c1ccc([N+](=O)[O-])cc1)N(C)C(=O)c1ccccn1 (stereo not given) | n | n | n | n
CC1=CC(c2ccccc2)NC(=S)N1 (stereo not given) | n | n | u | n
O=C(NCCCN1CCCC1)c1ccc(Cn2c(=S)[nH]c3ccc(Br)cc3c2=O)cc1 | 13µM | x | n | x
Cc1ccc(NC(=O)COc2cccc(C)c2C)cc1S(=O)(=O)N1CCCCCC1 | u | n | u | 6.3µM
CC(C)=CCC[C@](C)(O[C@@H]1O[C@H](CO[C@@H]2O[C@H](CO)[C@@H](O)[C@H](O)[C@H]2O)[C@@H](O)[C@H](O)[C@H]1O)C1CC[C@]2(C)C1C(=O)CC1[C@@]3(C)CC[C@H](O[C@H]4O[C@@H](CO)[C@H](O)[C@@H](O)[C@@H]4O)C(C)(C)C3CC[C@]12C (stereo not given in full) | x | n | x | n
O=C(Nc1ccccc1)C(=O)c1cn(CC(=O)N2CCCCC2)c2ccccc12 | n | n | 10µM | n
CN(C)CC/C=C1\c2ccccc2Sc2cc(F)c(Cl)cc21 | x | n | x | u
CC1CCN(CCNC(=S)Nc2ccc(Cl)cc2)CC1 | u | n | u | u
Cc1ccc(-c2nn3c(C)nnc3s2)cc1NC(=O)c1cccs1 | u | n | x | u

Bioassay records as filed in PubChem.
